# From publication PMC7862700, “An all-to-all approach to the identification of sequence-specific readers for epigenetic DNA modifications on cytosine”
# Experiments:
# Experiment in all cases: DAPPL (digital affinity profiling via proximity ligation, sequencing); 10 mM Tris-HCl pH 7.5, 50 mM NaCl, 1 mM DTT, 4% glycerol, room temperature, 30 min; GST-TFs on glutathione beads, 16-mer random dsDNA library, 0.1% formaldehyde crosslink after washing; high values mean tight binding
# FEV = biological target: T1, FEV (Homo sapiens, UniProt Q99581 1-238); details: protein: recombinant; tags: N-terminal GST; dsDNA, one strand shown
# T1 sequence: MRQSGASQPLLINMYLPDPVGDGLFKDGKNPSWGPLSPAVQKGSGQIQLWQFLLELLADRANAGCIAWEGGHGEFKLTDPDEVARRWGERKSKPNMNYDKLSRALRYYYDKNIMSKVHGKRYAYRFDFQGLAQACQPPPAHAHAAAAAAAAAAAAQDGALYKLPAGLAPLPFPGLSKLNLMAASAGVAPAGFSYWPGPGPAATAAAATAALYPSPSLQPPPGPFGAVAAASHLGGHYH
# Summary of the method: (§1)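 Human transcription factors fused to GST were expressed in yeast, captured on glutathione beads, given DNA barcodes and pooled with a GST-only negative control. Pools were incubated with 200 nmole of a 16-mer random double-stranded DNA library in Tris/NaCl/DTT/glycerol buffer at room temperature for 30 min. They were then washed, crosslinked with 0.1% formaldehyde, proximity-ligated (BsaI/T4 ligase, 1 h, 37 °C), PCR-amplified and sequenced on an Illumina NextSeq500. Binding signal is each 6-mer's read frequency for a factor divided by its frequency for the GST control.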
# ETV5 = ETV5 (Homo sapiens, UniProt P41161 1-510); details: protein: recombinant; tags: N-terminal GST; dsDNA, one strand shown
# ETV5, sequence (P41161 whole entry): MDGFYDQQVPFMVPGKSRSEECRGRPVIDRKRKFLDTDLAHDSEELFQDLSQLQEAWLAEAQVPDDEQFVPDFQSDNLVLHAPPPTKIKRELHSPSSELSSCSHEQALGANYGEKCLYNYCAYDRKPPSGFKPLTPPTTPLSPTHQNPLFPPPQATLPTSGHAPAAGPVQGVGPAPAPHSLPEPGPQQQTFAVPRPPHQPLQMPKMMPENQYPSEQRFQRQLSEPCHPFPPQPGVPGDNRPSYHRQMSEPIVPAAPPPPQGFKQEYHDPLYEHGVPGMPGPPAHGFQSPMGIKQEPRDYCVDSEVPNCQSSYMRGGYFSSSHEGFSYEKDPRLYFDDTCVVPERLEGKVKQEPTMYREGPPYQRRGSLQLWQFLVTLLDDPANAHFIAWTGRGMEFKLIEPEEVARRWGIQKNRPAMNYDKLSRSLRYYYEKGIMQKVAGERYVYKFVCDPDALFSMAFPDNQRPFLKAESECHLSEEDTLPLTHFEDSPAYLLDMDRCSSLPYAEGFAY
# Summary of the method: as §1
# HSF1 = HSF1 (Homo sapiens, UniProt Q00613 1-529); details: protein: recombinant; tags: N-terminal GST; chain copies: 3; dsDNA, one strand shown
# HSF1, sequence (Q00613 whole entry): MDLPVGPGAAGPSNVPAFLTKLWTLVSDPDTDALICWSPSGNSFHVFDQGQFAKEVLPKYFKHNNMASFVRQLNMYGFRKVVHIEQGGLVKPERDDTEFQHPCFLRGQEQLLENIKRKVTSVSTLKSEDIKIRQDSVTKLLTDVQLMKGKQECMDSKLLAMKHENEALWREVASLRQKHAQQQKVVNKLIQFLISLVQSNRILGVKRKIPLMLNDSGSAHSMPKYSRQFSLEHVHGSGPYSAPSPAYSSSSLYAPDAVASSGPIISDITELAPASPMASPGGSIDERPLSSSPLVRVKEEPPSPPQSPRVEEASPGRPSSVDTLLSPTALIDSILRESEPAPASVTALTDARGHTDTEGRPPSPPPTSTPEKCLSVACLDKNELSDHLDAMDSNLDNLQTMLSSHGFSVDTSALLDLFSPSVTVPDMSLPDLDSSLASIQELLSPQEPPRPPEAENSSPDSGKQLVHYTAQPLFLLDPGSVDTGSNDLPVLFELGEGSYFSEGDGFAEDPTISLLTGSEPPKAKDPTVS
# Summary of the method: as §1
# SPIC = biological target: T2, SPIC (Homo sapiens, UniProt Q8N5J4 1-248); details: protein: recombinant; tags: N-terminal GST; dsDNA, one strand shown
# T2 sequence: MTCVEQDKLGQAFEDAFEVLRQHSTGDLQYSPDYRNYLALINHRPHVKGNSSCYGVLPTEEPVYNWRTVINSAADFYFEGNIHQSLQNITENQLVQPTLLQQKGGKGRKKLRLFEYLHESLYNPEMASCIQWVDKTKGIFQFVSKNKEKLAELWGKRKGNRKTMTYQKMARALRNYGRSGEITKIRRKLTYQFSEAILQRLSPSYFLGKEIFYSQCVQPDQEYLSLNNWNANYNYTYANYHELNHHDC
# Summary of the method: as §1
# ELF4 = ELF4 (Homo sapiens, UniProt Q99607 1-663); details: protein: recombinant; tags: N-terminal GST; dsDNA, one strand shown
# ELF4, sequence (Q99607 whole entry): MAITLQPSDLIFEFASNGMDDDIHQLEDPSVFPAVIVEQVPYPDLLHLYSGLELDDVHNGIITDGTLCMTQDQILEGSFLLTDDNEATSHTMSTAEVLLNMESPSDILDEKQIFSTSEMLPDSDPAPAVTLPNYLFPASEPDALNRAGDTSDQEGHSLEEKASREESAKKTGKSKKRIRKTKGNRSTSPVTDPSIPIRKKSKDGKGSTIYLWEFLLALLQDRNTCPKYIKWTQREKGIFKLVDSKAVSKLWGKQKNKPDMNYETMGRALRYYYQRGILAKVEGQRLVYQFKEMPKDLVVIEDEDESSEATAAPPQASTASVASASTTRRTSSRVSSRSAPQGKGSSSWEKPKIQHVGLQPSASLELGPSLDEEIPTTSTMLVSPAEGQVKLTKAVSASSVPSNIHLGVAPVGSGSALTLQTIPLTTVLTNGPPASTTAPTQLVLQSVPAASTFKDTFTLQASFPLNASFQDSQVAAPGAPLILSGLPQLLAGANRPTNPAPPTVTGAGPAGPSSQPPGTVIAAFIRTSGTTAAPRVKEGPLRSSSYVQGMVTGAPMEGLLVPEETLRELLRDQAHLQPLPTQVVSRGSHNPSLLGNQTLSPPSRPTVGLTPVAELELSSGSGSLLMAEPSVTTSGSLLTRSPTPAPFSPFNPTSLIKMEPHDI
# Summary of the method: as §1
# ELK4 = biological target: T3, ELK4 (Homo sapiens, UniProt P28324-2 1-405); details: protein: recombinant; tags: N-terminal GST; dsDNA, one strand shown
# T3 sequence: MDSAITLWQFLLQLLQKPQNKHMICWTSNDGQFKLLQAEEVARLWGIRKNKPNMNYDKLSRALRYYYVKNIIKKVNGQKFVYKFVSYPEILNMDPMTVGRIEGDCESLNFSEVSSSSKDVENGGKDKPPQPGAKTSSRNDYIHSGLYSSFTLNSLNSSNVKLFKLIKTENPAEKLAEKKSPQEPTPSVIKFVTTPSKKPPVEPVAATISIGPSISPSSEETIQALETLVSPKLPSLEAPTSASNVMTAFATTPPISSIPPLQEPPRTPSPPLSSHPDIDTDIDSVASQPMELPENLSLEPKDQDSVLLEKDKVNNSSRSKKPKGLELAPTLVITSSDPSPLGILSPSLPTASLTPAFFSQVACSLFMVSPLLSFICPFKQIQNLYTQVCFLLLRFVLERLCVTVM
# Summary of the method: as §1
# ETV2 = biological target: T4, ETV2 (Homo sapiens, UniProt O00321 1-342); details: protein: recombinant; tags: N-terminal GST; dsDNA, one strand shown
# T4 sequence: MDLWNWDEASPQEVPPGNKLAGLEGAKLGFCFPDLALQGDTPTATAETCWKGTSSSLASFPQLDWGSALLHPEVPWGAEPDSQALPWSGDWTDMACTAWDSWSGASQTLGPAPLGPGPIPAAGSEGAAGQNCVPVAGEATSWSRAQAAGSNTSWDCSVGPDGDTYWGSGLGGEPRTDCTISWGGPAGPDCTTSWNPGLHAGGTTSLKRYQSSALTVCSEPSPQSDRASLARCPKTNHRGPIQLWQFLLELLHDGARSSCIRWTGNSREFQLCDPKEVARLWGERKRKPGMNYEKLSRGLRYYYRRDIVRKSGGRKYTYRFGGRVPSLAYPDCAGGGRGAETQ
# Summary of the method: as §1
# ELF3 = biological target: T5, ELF3 (Homo sapiens, UniProt P78545 1-371); details: protein: recombinant; tags: N-terminal GST; dsDNA, one strand shown
# T5 sequence: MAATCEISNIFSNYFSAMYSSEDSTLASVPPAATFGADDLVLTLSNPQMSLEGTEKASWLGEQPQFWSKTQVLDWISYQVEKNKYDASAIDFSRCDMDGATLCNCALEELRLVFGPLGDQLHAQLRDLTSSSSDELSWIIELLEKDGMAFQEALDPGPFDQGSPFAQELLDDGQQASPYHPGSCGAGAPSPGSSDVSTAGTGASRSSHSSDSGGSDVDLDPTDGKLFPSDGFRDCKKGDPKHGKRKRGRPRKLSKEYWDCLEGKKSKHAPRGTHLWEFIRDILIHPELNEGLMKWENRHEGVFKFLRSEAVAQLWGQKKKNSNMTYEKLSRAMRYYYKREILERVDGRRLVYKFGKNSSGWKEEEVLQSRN
# Summary of the method: as §1
# CRX = CRX (Homo sapiens, UniProt O43186 1-299); details: protein: recombinant; tags: N-terminal GST; dsDNA, one strand shown
# CRX, sequence (O43186 whole entry): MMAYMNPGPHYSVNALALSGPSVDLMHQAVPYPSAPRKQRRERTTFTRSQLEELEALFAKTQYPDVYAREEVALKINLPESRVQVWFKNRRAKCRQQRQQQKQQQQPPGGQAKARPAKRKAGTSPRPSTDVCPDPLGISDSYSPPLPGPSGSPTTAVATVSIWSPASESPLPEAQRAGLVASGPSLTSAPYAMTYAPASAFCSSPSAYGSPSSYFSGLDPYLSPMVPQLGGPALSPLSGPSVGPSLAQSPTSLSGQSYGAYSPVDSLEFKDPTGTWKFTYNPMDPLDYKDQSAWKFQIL
# Summary of the method: as §1
# ETV1 = ETV1 (Homo sapiens, UniProt P50549 1-477); details: protein: recombinant; tags: N-terminal GST; dsDNA, one strand shown
# ETV1, sequence (P50549 whole entry): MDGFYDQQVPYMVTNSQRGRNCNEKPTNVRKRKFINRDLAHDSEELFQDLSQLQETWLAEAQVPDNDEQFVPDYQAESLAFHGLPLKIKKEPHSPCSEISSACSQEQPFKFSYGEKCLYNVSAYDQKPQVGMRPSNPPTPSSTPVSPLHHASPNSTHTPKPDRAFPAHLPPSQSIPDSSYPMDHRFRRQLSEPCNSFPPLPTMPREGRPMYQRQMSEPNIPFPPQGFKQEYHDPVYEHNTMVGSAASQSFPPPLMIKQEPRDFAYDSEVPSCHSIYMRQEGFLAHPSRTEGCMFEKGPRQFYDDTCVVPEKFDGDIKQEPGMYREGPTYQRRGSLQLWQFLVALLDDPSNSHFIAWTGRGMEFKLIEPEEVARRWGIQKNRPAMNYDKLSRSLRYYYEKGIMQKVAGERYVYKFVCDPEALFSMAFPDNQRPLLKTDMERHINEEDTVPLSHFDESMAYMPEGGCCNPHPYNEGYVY
# Summary of the method: as §1
# ERF = biological target: T6, ERF (Homo sapiens, UniProt P50548 1-548); details: protein: recombinant; tags: N-terminal GST; dsDNA, one strand shown
# T6 sequence: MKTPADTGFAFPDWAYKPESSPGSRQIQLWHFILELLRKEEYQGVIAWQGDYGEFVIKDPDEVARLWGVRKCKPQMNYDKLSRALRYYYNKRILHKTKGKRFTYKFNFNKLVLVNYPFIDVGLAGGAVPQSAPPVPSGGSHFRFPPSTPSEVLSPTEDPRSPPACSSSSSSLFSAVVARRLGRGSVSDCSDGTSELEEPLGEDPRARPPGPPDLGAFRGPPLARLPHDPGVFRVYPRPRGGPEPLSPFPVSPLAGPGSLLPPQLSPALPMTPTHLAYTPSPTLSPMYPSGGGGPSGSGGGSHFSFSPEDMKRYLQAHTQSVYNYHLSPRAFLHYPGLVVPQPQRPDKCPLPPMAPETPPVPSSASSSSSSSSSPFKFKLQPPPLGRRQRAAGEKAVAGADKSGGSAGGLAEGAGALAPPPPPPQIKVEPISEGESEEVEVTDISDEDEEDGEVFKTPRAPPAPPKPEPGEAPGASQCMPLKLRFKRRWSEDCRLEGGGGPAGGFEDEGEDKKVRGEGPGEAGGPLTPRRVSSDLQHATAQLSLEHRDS
# Summary of the method: as §1
# ETV3L = biological target: T7, ETV3L (Homo sapiens, UniProt Q6ZN32 1-361); details: protein: recombinant; tags: N-terminal GST; dsDNA, one strand shown
# T7 sequence: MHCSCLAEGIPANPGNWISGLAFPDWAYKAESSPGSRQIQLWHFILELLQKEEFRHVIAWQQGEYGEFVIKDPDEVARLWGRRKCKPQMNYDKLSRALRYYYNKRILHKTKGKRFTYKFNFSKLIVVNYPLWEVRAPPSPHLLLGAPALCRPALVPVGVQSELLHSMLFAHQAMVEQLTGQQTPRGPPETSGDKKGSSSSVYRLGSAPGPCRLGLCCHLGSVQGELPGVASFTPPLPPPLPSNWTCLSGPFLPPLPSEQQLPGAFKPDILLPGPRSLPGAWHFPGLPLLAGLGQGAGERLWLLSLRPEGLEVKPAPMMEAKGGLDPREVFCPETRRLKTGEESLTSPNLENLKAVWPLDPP
# Summary of the method: as §1
# ETS2 = biological target: T8, ETS2 (Homo sapiens, UniProt P15036 1-469); details: protein: recombinant; tags: N-terminal GST; dsDNA, one strand shown
# T8 sequence: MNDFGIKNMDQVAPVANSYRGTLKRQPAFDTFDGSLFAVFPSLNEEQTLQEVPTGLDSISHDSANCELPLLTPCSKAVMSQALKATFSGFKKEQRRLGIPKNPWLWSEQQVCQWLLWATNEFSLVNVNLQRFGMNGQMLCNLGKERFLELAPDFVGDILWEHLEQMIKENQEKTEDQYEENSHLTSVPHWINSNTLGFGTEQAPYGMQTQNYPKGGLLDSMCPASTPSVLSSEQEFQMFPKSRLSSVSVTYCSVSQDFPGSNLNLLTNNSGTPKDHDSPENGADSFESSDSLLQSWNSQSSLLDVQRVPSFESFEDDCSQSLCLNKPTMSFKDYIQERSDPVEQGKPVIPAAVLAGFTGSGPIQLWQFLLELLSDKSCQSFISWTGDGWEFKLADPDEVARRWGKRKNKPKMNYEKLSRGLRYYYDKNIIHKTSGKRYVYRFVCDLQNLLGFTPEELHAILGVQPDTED
# Summary of the method: as §1
# SPDEF = biological target: T9, SPDEF (Homo sapiens, UniProt O95238 1-335); details: protein: recombinant; tags: N-terminal GST; dsDNA, one strand shown
# T9 sequence: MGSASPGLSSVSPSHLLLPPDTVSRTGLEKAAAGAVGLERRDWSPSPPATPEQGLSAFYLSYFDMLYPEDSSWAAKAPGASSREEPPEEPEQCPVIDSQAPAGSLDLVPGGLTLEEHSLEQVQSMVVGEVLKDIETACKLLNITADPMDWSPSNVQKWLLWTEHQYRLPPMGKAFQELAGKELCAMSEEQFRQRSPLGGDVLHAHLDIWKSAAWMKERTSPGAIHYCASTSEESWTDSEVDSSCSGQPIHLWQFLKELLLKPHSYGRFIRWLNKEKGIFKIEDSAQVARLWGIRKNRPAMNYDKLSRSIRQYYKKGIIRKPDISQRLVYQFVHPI
# Summary of the method: as §1
# ETV7 = biological target: T10, ETV7 (Homo sapiens, UniProt Q9Y603 1-341); details: protein: recombinant; tags: N-terminal GST; dsDNA, one strand shown
# T10 sequence: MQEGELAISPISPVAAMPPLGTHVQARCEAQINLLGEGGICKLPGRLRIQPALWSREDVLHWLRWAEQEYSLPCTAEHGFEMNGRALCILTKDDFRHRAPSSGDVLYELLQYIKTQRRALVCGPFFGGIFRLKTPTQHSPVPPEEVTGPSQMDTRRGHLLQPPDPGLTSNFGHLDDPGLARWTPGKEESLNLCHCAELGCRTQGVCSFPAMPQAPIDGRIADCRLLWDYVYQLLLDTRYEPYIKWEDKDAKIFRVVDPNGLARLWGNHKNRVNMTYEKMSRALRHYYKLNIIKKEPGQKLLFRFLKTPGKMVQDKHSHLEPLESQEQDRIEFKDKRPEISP
# Summary of the method: as §1
# ELF5 = biological target: T11, ELF5 (Homo sapiens, UniProt Q9UKW6-2 1-255); details: protein: recombinant; tags: N-terminal GST; dsDNA, one strand shown
# T11 sequence: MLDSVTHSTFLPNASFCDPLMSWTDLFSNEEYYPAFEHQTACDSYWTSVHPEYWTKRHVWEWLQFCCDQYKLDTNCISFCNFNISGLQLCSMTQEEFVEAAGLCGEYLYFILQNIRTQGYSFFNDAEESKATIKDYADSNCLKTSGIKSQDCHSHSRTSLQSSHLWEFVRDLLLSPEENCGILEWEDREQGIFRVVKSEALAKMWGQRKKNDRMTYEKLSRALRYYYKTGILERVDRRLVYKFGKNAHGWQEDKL
# Summary of the method: as §1
# ETV3 = biological target: T12, ETV3 (Homo sapiens, UniProt P41162-2 1-143); details: protein: recombinant; tags: N-terminal GST; dsDNA, one strand shown
# T12 sequence: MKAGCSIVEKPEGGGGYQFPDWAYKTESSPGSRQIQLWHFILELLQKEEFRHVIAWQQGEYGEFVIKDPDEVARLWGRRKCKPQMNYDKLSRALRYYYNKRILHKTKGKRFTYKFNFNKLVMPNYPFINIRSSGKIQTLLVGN
# Summary of the method: as §1
sequence,measurement,setting,value
GCTGAT,binding signal,FEV,"1.07 fold enrichment (6-mer frequency, TF over GST control)"
same,binding signal,ETV5,"1.11 fold enrichment (6-mer frequency, TF over GST control)"
same,binding signal,HSF1,"1.16 fold enrichment (6-mer frequency, TF over GST control)"
same,binding signal,SPIC,"1.19 fold enrichment (6-mer frequency, TF over GST control)"
same,binding signal,ELF4,"1.19 fold enrichment (6-mer frequency, TF over GST control)"
same,binding signal,ELK4,"1.25 fold enrichment (6-mer frequency, TF over GST control)"
same,binding signal,ETV2,"1.08 fold enrichment (6-mer frequency, TF over GST control)"
same,binding signal,ELF3,"1.16 fold enrichment (6-mer frequency, TF over GST control)"
same,binding signal,CRX,"1.39 fold enrichment (6-mer frequency, TF over GST control)"
same,binding signal,ETV1,"1.2 fold enrichment (6-mer frequency, TF over GST control)"
same,binding signal,ERF,"1.07 fold enrichment (6-mer frequency, TF over GST control)"
same,binding signal,ETV3L,"1.18 fold enrichment (6-mer frequency, TF over GST control)"
same,binding signal,ETS2,"1.12 fold enrichment (6-mer frequency, TF over GST control)"
same,binding signal,SPDEF,"1.07 fold enrichment (6-mer frequency, TF over GST control)"
same,binding signal,ETV7,"1.27 fold enrichment (6-mer frequency, TF over GST control)"
same,binding signal,ELF5,"1.03 fold enrichment (6-mer frequency, TF over GST control)"
same,binding signal,ETV3,"1.2 fold enrichment (6-mer frequency, TF over GST control)"
